Measurements: PubChem BioAssay AID1724 (National Center for Advancing Translational Sciences (NCATS), 2009)
Inconclusive results are not listed. Activity calls are given as the source filed them. Calls come from the whole dose curve; as a rule, active = well fitted inhibition curve with a large enough effect; inconclusive = small, poorly fitted or top-dose-only effect, or effect the other way; inactive = no such curve, though single readings can be large or run the other way.

Test: Confirmation Concentration-Response Assay for Inhibitors of the ERK Signaling Pathway using a Homogeneous Screening Assay
Conditions: HEK293 cells, hormone-stimulated phospho-ERK AlphaScreen; series mostly up to 40.9 µM; activity change, negative = inhibition: at the top concentration
How it was run: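 Vasopressin-V1b-expressing HEK293 cells, seeded overnight in 1% FBS, pretreated 30 min at 37C with compounds, then stimulated 5 min with 25 nM vasopressin. Phospho-ERK read by AlphaScreen after lysis and 5 hr beads; AC50 from Hill fit, normalized to DMSO and vasopressin.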

Row | SMILES | activity change, negative = inhibition | Potency
1 | Cc1ccc(Nc2ncnc3sc(C)c(C)c23)cc1 | -43.3% (inactive) | 
2 | COc1cccc(/C=N/Nc2cc(-n3nc(C)cc3-c3ccccc3)ncn2)c1O | -68.1% (inactive) | 
3 | Cc1cccc(CNc2ncnc3ccc(-c4cccnc4)cc23)c1 |  | 12.6 µM (active)
4 | CNc1cccc2c1C(=O)c1ccccc1C2=O |  | 14.1 µM (active)
5 | O=C(c1cccs1)c1no[n+]([O-])c1C(=O)c1cccs1 |  | 2 µM (active)
6 | Cc1sc2ncnc(Nc3ccccc3)c2c1C | -50.7% (inactive) | 
7 | CCC(=O)N1CCN(c2ccc(NC(=O)c3cc4ccccc4o3)cc2Cl)CC1 |  | 12.6 µM (active)
8 | COc1ccc(C2=Nn3c(nnc3-c3ccccc3OC)SC2)cc1OC |  | 2.24 µM (active)
9 | CCOc1ccc(/C(O)=C2/C(=O)C(=O)N(c3ncccn3)C2c2ccccc2)cc1 (configuration not stated) | 1.77% (inactive) | 
10 | COc1cc2ncnc(Nc3cccc(Cl)c3)c2cc1OC |  | inactive
11 | COc1ccc(N=C2C(=Nc3ccc(OC)cc3)N(c3ccccc3)C(=S)N2C(=O)c2ccc(Cl)cc2)cc1 |  | 3.16 µM (active)
12 | Cc1cc(-c2ccccc2)n(-c2cc(N/N=C/c3ccccc3O)ncn2)n1 | -78% (inactive) | 
13 | C=C[C@@]1(C)CC(=O)[C@@]2(O)[C@@]3(C)[C@@H](O)CCC(C)(C)[C@@H]3[C@H](OC(=O)CCN(C)C)[C@H](OC(C)=O)[C@@]2(C)O1 |  | 0.282 µM (active)
14 | COc1ccc(CNc2ncnc3ccc(-c4cccc(NS(C)(=O)=O)c4)cc23)c(OC)c1 |  | 15.8 µM (active)
15 | Cn1nc(-c2ccc(Cl)cc2)nc2c(=O)n(C)c(=O)nc1-2 | 5.68% (inactive) | 
16 | CCOC(=O)c1ccc(NC(=O)c2cccc(S(=O)(=O)N3CCOCC3)c2)cc1 |  | 25.1 µM (active)
17 | COc1ccc(C(=O)c2ccc(Cl)c([N+](=O)[O-])c2)cc1 |  | 12.6 µM (active)
18 | O=C1c2ccc(O)c(O)c2C(=O)c2c(O)ccc(O)c21 | -86.9% (inactive) | 
19 | N#CC(C#N)=c1ccc2c(c1)N1C3=C(CCCC3)CC3CCCCC31N=2 (configuration not stated) |  | 5.01 µM (active)
20 | C=C[C@@]1(C)CC(=O)[C@@]2(O)[C@@]3(C)[C@@H](O)CCC(C)(C)[C@@H]3[C@H](O)[C@H](OC(C)=O)[C@@]2(C)O1 | -68.1% (inactive) | 
21 | COc1ccc(C(=O)Nc2cccc(C(C)=O)c2)cc1S(=O)(=O)N1CCOCC1 | -20.3% [at 57.5 µM] (inactive) | 
22 | O=S(=O)(c1ccccc1)N1CCN(c2cc(-c3ccccc3)nc3ncnn23)CC1 |  | 31.6 µM (active)
